# Measurements: the supplement of paper PMC10670038
# Where a name gives a salt, the structure may show the parent alone. ± gives the standard deviation of the averaged measurements. The full ranking holds about 2,000 compounds; the median of “relative cell viability vs DMSO, compound + 0.2 uM CuET” is about 1, and the lowest 2% start at about 0.25. What follows is part of a selection rich in the lowest values, with near analogues and random picks from the rest.
# Test system: TE10
# Experiment: relative cell viability vs DMSO, compound + 0.2 uM CuET (fraction); TE10 is an esophageal squamous carcinoma line; higher = less cytotoxic
# Conditions: 2 µM; co-treatment: CuET (bis(diethyldithiocarbamate)copper) 0.2 uM; 48 h
# Protocol: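 TE10 ESCC cells (1,000/well, 384-well plates) were treated with Selleck bioactive library compounds at 2 uM combined with 0.2 uM CuET (copper diethyldithiocarbamate) for 48 h. Viability was read by CellTiter-Glo and expressed relative to DMSO wells. Two technical replicates (A, B).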
row,Compound,relative cell viability
1,CC(C)(C)C(=O)Nc1ccc2c(c1)C(=O)C(=O)c1ccccc1-2,0.026 ± 0.0042
2,O=C1c2ccccc2C(=O)c2c1ccc(O)c2O [Alizarin],1.1 ± 0.029
3,CC(=O)Nc1ccccc1 [Acetanilide],1.018 ± 0.0034
4,COc1ccc(OC)c(C2C(C#N)=C(N)Oc3n[nH]c(-c4ccc5ccccc5c4)c32)c1 (configuration not stated),1.06 ± 0.048
5,CN(c1ccccc1CNc1nc(Nc2ccc3c(c2)CC(=O)N3)ncc1C(F)(F)F)S(C)(=O)=O,0.709 ± 0.029
6,Cc1ccc(NC(=O)c2ccc(CN3CCN(C)CC3)cc2)cc1Nc1nccc(-c2cccnc2)n1 [Imatinib Mesylate (STI571)],1.43 ± 0.12
7,Nc1ccccc1NC(=O)c1ccc(CNc2nccc(-c3cccnc3)n2)cc1 [Mocetinostat (MGCD0103)],0.249 ± 0.039
8,Nc1ccccc1NC(=O)c1ccc(CNC(=O)OCc2cccnc2)cc1 [Entinostat (MS-275)],0.321 ± 0.033
9,Cc1ccc(NC(=O)c2ccc(CN3CCN(C)CC3)cc2)cc1Nc1nccc(-c2cccnc2)n1 [Imatinib (STI571)],1.05 ± 0.1
10,O=C1Cc2c([nH]c3ccc(Br)cc23)-c2ncccc2N1 [1-Azakenpaullone],1.17 ± 0.11
11,Cc1ccc(-c2csc(NC(=O)c3ccccc3)n2)c(C)c1,1.22 ± 0.19
12,Cn1c(Nc2ccc(C(F)(F)F)cc2)nc2cc(Oc3ccnc(-c4ncc(C(F)(F)F)[nH]4)c3)ccc21,0.847 ± 0.035
13,CCCc1nc(C)c2c(=O)nc(-c3cc(S(=O)(=O)N4CCN(CC)CC4)ccc3OCC)[nH]n12 [Vardenafil HCl Trihydrate],1.1 ± 0.062
14,O=C(c1ccc(F)cc1)N1CCCC(c2nc(-c3ccc(F)cc3)no2)C1 (configuration not stated),1.12 ± 0.22
15,C=CC(=O)N1CC(=Cc2ccc([N+](=O)[O-])cc2)C(=O)C(=Cc2ccc([N+](=O)[O-])cc2)C1,0.126 ± 0.015
16,CN1C(C(=O)Nc2ccccn2)=C(O)c2ccccc2S1(=O)=O [Piroxicam],1.02 ± 0.064
17,Nc1ccccc1NC(=O)c1cnccn1,1.16 ± 0.018
18,CC(C)Oc1ccc2c(=O)c(-c3ccccc3)coc2c1 [Ipriflavone (Osteofix)],0.968 ± 0.056
19,CCC(=O)OCC(=O)[C@@]1(OC(=O)CC)[C@@H](C)C[C@H]2[C@@H]3CCC4=CC(=O)C=C[C@]4(C)[C@@]3(F)[C@@H](O)C[C@@]21C [Betamethasone Dipropionate],1.05 ± 0.052
20,CC(C)(C)c1ccc(S(=O)(=O)/C=C/C#N)cc1,0.107 ± 0.0014
21,Cc1ccc(S(=O)(=O)C=CC#N)cc1,0.101 ± 0.0039
22,Cc1cc(C)c(-c2csc(NC(=O)c3ccccc3)n2)c(C)c1,1.17 ± 0.069
23,O=C(NO)c1ccc(CC(=O)N(CCO)c2ccccc2)cc1,1.056 ± 0.0057
24,O=C1NC(=NCc2cccs2)S/C1=C\c1ccc2ncccc2c1,1.12 ± 0.078
25,CC(Oc1cc(-c2cnn(C3CCNCC3)c2)cnc1N)c1c(Cl)ccc(F)c1Cl [(S)-crizotinib],1.12 ± 0.028
26,CC(C)(C)C(=O)OCOP(=O)(COCCn1cnc2c(N)ncnc21)OCOC(=O)C(C)(C)C [Adefovir Dipivoxil],1.02 ± 0.035

row,Compound,relative cell viability
1,Cc1cc(Nc2cc(CN3CCOCC3)c3nc(C)c(Cc4ccc(Cl)cc4F)n3n2)n[nH]1,0.92 ± 0.046
2,O=C1C(c2c(O)[nH]c3ccccc23)=Nc2ccccc21 [Indirubin],0.978 ± 0.15
3,CC(C)C[C@H](NC(=O)CNC(=O)c1cc(Cl)ccc1Cl)B1OC(=O)CC(CC(=O)O)(C(=O)O)O1 (some centres not stated),0.818 ± 0.048
4,O=C1N=C(O)NC1(c1ccccc1)c1ccccc1 [Phenytoin sodium],0.961 ± 0.045
5,CCN(CC)CCNC(=O)c1ccc(N)cc1 [Procainamide HCl],0.957 ± 0.026
6,CCN(CC)Cc1ccc2cc(COC(=O)Nc3ccc(C(=O)NO)cc3)ccc2c1 [Givinostat (ITF2357)],0.192 ± 0.018
7,COc1ccc(Cn2ccc3ccc(C(=O)NO)cc32)cc1,0.685 ± 0.085
8,C=CC(=O)N1CCN(C(=O)CNc2cc(I)c(Cl)cc2O)CC1 [K-Ras(G12C) inhibitor 12],1.06 ± 0.13
9,C=CC(C)(C)c1cc(C=CC(=O)c2ccc(O)cc2)c(OC)cc1O [Licochalcone A],1.008 ± 0.0053
10,CN1CC[C@@H](c2c(O)cc(O)c3c(=O)cc(-c4ccccc4Cl)oc23)[C@@H]1CO,0.7 ± 0.044
11,CNC(=O)c1c(F)cccc1Nc1nc(Nc2cc3c(cc2OC)CCN3C(=O)CN(C)C)nc2[nH]ccc12,1.06 ± 0.1
12,CC1(C)O[C@@H]2C[C@H]3[C@@H]4CCC5=CC(=O)CC[C@]5(C)[C@@]4(F)[C@@H](O)C[C@]3(C)[C@]2(C(=O)CCl)O1 [Halcinonide],0.905 ± 0.0084
13,NC(=O)c1ccc(-c2nc(-c3ccc4c(c3)OCCO4)c(-c3ccccn3)[nH]2)cc1,0.996 ± 0.12
14,CC(C)N(CCC(=O)c1ccc2ccccc2c1)Cc1ccccc1,0.1814 ± 0.0002
15,C/C(=C\C(=O)Nc1ccccc1C(=O)O)c1ccc2ccccc2c1,1.14 ± 0.058
16,CC(COc1ccccc1)N(CCCl)Cc1ccccc1 (configuration not stated) [Phenoxybenzamine HCl],1.07 ± 0.07
17,Cn1cc(-c2ccc3c(c2)CCN3C(=O)Cc2cccc(C(F)(F)F)c2)c2c(N)ncnc21,0.897 ± 0.087
18,CN(C)CCN1C(=O)c2cccc3cc(N)cc(c23)C1=O [Amonafide],1.042 ± 0.0065
19,COc1ccc(C2=NC(c3ccc(Cl)cc3)C(c3ccc(Cl)cc3)N2C(=O)N2CCNC(=O)C2)c(OC(C)C)c1 (configuration not stated) [Nutlin-3a],1.149 ± 0.0057
20,COc1ccc(C2=NC(c3ccc(Cl)cc3)C(c3ccc(Cl)cc3)N2C(=O)N2CCNC(=O)C2)c(OC(C)C)c1 (configuration not stated) [Nutlin-3b],1.17 ± 0.094
21,O=C(Oc1cc(S(=O)(=O)c2ccccc2)ccc1[N+](=O)[O-])c1ccc(Cl)cc1,1.04 ± 0.07
22,Nc1ccc(-c2ccc3ncc4ccc(=O)n(-c5cccc(C(F)(F)F)c5)c4c3c2)cn1 [Torin 2],0.569 ± 0.16
23,COc1cc(-c2cc(-c3ccc(N4CCNCC4)cc3)cnc2C)cc(OC)c1OC,0.87 ± 0.053
24,COc1ccc(-c2ccc3ncc4c(c3c2)n(-c2ccc(N3CCNCC3)c(C(F)(F)F)c2)c(=O)n4C)cn1,0.104 ± 0.0046
25,Cc1c(NC(=O)c2ccc(C(C)(C)C)cc2)cccc1-c1cn(C)c(=O)c(Nc2ccc(C(=O)N3CCOCC3)cc2)n1,1.04 ± 0.046
26,Cc1ccccc1C(=O)Nc1ccc(C(=O)N2CCCC(O)c3cc(Cl)ccc32)c(C)c1 (configuration not stated) [Tolvaptan],1.05 ± 0.075
